# Data from PubChem BioAssay AID743446 (Broad Institute, 2014).
# Entries with a potency or affinity are not part of this list. A number with no mark means an inactive call. The rule behind the calls is not given here.
# Experiment: HEK293 cell cytotoxicity, dose response, cytotoxicity control, plate reader, cherry-picked samples (AID 743446)
# Conditions: active compounds read low; at 26 µM unless noted
row,SMILES,max activity
1,Cc1oc(-c2ccc3c(c2)OCCO3)cc1C(=O)O,-18.6%
2,O=C(O)c1cccc(-c2noc(-c3cccc(Cl)c3)n2)c1,9.55%
3,COc1ccc(-n2sc3ccc(F)cc3c2=O)cc1,-22.4% [at 0.05 µM]
4,CC(=O)c1ccc(NC(=O)c2noc3c2CCC3)cc1,12.6% [at 0.1 µM]
5,NCC[C@H]1CC[C@H](NS(=O)(=O)Cc2ccccc2)[C@@H](CO)O1,24.3%
6,CN(C)c1ccc(C(=O)Nc2nc3c(s2)CCCC3)cc1,-30%
